Measured values: PubChem BioAssay (Tox21)
“And” between values parts separate entries of the source, which are not always exact repeats. Equal entries are not always repeated. Inconclusive results are not listed. The source holds several records for some structures; these can differ, active in one and inactive in another. The source made the active and inactive calls. Calls follow the shape of the full dose curve.

Experiment: qHTS assay to identify small molecule antagonists of the estrogen receptor alpha (ER-alpha) signaling pathway - cell viability counter screen (AID 743074);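 also: HEK293 cells carrying ER-alpha-UAS-bla reporter stimulated with 17beta-estradiol; nearly all actives have a fitted effect of over 45% in size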
Details: ERalpha-bla HEK293 viability, CellTiter-Glo luminescence, 18 h; series mostly up to 69.4 µM; activity, negative = cytotoxicity: at the top concentration
% is scaled to controls: 0 for no effect and ±100 for the full control effect; potency is read from the fitted curve at half-maximal effect.

| SMILES | activity, negative = cytotoxicity | Potency |
| --- | --- | --- |
| CCC(=O)Oc1ccc(/C(CC)=C(\CC)c2ccc(OC(=O)CC)cc2)cc1 | 17.1% (inactive) | – |
| Cc1cc(O)c(C(C)C)cc1Cl | – | inactive and 49 µM (active) |
| CCCOC(=O)c1ccc(C(=O)OCCC)nc1 | 4.63% (inactive) | – |
| COCC(O)CO (stereo not drawn) | -12.9% [at 79.1 µM] (inactive) | – |
| OC/C(Br)=C(\Br)CO | 9.83% (inactive) | – |
| O=C1OCCN1/N=C/c1ccc([N+](=O)[O-])o1 | -13.9% (inactive) | – |
| CCC(Cc1ccccc1)(C(=O)c1ccc(N2CCOCC2)cc1)N(C)C (stereo not drawn) | -16.1% (inactive) | – |
| CCn1nc(C)c2c1C(=O)NCC(c1ccc(O)cc1)=N2 | 25.1% (inactive) | – |
| Cc1cc(C(=C2C=CC(=Nc3ccc(S(=O)(=O)O)cc3S(=O)(=O)O)C=C2)c2ccc(Nc3ccc(S(=O)(=O)O)cc3)cc2)ccc1N | -12.7% (inactive) | – |
| CN1C(=O)CC(C)(c2ccccc2)C1=O (stereo not drawn) | -6.44% (inactive) | – |
| ON(Cc1ccccc1)Cc1ccccc1 | -6.7% (inactive) | – |
| Nc1ccc(S(=O)(=O)O)c(N)c1 | 7.6% (inactive) | – |
| Oc1ccc(Nc2ccccc2)cc1 | 23% (inactive) | – |
| CNC(=O)N(c1ccccc1)c1ccccc1 | 19.8% [at 79.1 µM] (inactive) | – |
| CCC(C(=O)OCCN(CC)CC)c1ccccc1 (stereo not drawn) | -14% (inactive) | – |
| O=C(O)C(Cc1cc(I)c(O)c(I)c1)c1ccccc1 (stereo not drawn) | 23.4% (inactive) | – |
| [O]=[Bi] | -18.5% [at 6.72 µM] (inactive) | – |

| SMILES | activity, negative = cytotoxicity | Potency |
| --- | --- | --- |
| CCCOCCOCCO | -11.4% (inactive) | – |
| CC(C)=CC=O | 13.7% [at 79.1 µM] (inactive) | – |
| O=C(NCCCN1CCOCC1)c1ccc(Cl)cc1 | 9% (inactive) | – |
| CC1(C)O[C@@H]2C[C@H]3[C@@H]4CCC5=CC(=O)C=C[C@]5(C)[C@H]4[C@@H](O)C[C@]3(C)[C@]2(C(=O)CO)O1 | -8.1% (inactive) | – |
| CCN(CC)CCNC(=O)c1ccc(NC(C)=O)cc1 | 5.4% (inactive) | – |
| O=[N+]([O-])c1cccc(S(=O)(=O)NCCNS(=O)(=O)c2cccc([N+](=O)[O-])c2)c1 | -11.5% (inactive) | – |
| CN(C)C(=O)Nc1ccc(Oc2ccc(Cl)cc2)cc1 | -20.2% (inactive) | – |
| O=S(=O)(c1ccccc1)c1ccc(Cl)cc1 | -18.8% (inactive) | – |
| CO[C@H]1C=CO[C@@]2(C)Oc3c(C)c(O)c4c(O)c(c5c(c4c3C2=O)=NC2(CCN(CC(C)C)CC2)N=5)NC(=O)/C(C)=C\C=C/[C@H](C)[C@H](O)[C@@H](C)[C@@H](O)[C@@H](C)[C@H](OC(C)=O)[C@@H]1C | – | inactive |
| CC(=O)OCC(=O)[C@H]1CC[C@H]2[C@@H]3CCC4=CC(=O)CC[C@]4(C)[C@H]3CC[C@]12C | -24.9% (inactive) | – |
| COc1cc2[nH]c(=O)[nH]c(=O)c2cc1OC | -1.17% [at 32.6 µM] (inactive) | – |
| CC1CN(c2cc3c(cc2F)c(=O)c(C(=O)O)cn3-c2ccc(F)cc2F)CCN1 (stereo not drawn) | -17.6% (inactive) | – |
| CCOC(=N)CC(=O)OCC | 11.4% (inactive) | – |
| Nc1ccc(S(=O)(=O)O)cc1 | -9.41% [at 79.1 µM] (inactive) | – |
| CC1=C(C=O)C(C)(C)CCC1 | 2.97% (inactive) | – |
| COC(OC)(C(=O)c1ccccc1)c1ccccc1 | 25.5% (inactive) | – |
